Laboratory results from PubChem BioAssay (EPA / NIEHS).
Records with an inconclusive call do not appear. Active and inactive are the calls of the source. How the source made its calls, unless noted: active means hit-call score of the fitted dose curve at least 0.9, where 1 is the maximum; inconclusive means response in the unintended direction; inactive means score below 0.9.

Columns and labels:
[1] = ATG_TAL_CIS: Attagene CIS-FACTORIAL HepG2 Assay for human TAL Basal Promoter (AID 2282966; active means hit-call score of the fitted dose curve at least 0.9, where 1 is the maximum; inactive means score below 0.9;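 further: background control endpoint measuring basal TAL promoter reporter mRNA not a specific factor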); conditions: HepG2 Attagene cis-factorial TAL promoter reporter; actives raise or lower the signal
In short: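 Transiently transfected HepG2 (cis-regulated reporter units), 24 h treatment, mRNA read by fluorescent CE after RT-PCR; bidirectional fit, DMSO baseline.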

[2] = ATG_TGFb_CIS: Attagene CIS-FACTORIAL HepG2 Assay for human Transforming Growth Factor (TGF) (AID 2282967; active means hit-call score of the fitted dose curve at least 0.9, where 1 is the maximum; inactive means score below 0.9); conditions: HepG2 Attagene CIS TGFb reporter, mRNA transcription; actives raise or lower the signal
In short: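 Readout: fluorescently labeled reporter cDNA fragments resolved by capillary electrophoresis after RT-PCR. Transfected HepG2 cells dosed for 24 h; endogenous TF activity at TGFB1-linked cis element; gain or loss fitted relative to DMSO.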

[3] = ATG_VDRE_CIS: Attagene CIS-FACTORIAL HepG2 Assay for human Vitamin D Receptor Element (VDRE) (AID 2282968; active means hit-call score of the fitted dose curve at least 0.9, where 1 is the maximum; inactive means score below 0.9); conditions: HepG2 VDRE cis-reporter transcription, actives raise or lower the signal
In short: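 Readout is VDRE-driven reporter mRNA reflecting endogenous factor activity in human HepG2 cells, sampled 24 h post-dose. Quantification used labelled RT-PCR products separated by capillary electrophoresis; bidirectional analysis relative to DMSO.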

[4] = target: Steroid hormone receptor ERR1 (Homo sapiens) (UniProt P11474); assay: ATG_ERRa_TRANS: Attagene TRANS-FACTORIAL HepG2 Assay for human Estrogen-Related Receptor alpha (ERRa) (AID 2282971); conditions: HepG2 Attagene TRANS reporter, ERRa transactivation
Sequence of Steroid hormone receptor ERR1 (Homo sapiens) (P11474 whole entry, looked up, the tested form may be a part): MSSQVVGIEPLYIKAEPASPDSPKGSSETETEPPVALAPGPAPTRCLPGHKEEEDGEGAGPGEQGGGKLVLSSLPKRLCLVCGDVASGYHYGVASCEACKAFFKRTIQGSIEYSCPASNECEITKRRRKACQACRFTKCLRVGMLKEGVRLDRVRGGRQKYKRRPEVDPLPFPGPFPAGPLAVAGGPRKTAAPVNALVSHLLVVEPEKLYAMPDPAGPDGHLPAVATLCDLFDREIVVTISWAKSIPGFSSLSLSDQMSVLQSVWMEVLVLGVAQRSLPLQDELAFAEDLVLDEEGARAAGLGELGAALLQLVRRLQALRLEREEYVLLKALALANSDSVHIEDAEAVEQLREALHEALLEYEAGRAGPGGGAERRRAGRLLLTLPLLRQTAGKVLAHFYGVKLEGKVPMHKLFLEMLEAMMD
In short: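 HepG2 cells transiently transfected with multiplexed GAL4-UAS reporter units reading chimeric ERRa-Gal4 activity; 24 h compound exposure. Reporter mRNA measured by RT-PCR, 6-FAM labelling, HpaI digest and capillary electrophoresis; gain of signal fitted versus DMSO baseline.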

[5] = target: X-box-binding protein 1 (Homo sapiens) (UniProt P17861); assay: ATG_Xbp1_CIS: Attagene CIS-FACTORIAL HepG2 Assay for human X-box Binding Protein 1 (XBP1) (AID 2282972; active means hit-call score of the fitted dose curve at least 0.9, where 1 is the maximum; inactive means score below 0.9); conditions: HepG2 XBP1 cis-element reporter, Attagene multiplex; actives raise or lower the signal
Sequence of X-box-binding protein 1 (Homo sapiens) (P17861 whole entry, looked up, the tested form may be a part): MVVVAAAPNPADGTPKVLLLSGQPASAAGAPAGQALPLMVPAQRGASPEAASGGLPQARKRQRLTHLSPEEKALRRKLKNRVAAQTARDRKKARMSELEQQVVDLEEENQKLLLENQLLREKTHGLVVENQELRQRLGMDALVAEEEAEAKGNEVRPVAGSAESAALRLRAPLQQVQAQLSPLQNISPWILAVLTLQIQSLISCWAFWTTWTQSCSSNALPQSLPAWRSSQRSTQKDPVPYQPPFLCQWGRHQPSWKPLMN
In short: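 Read-out: fluorescent reporter mRNA fragments resolved by capillary electrophoresis after RT-PCR. Human HepG2 liver cells carried transfected cis-promoter reporter units and were exposed to chemicals for 24 hours. Gain or loss of signal fitted relative to DMSO baseline.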

[6] = target: Estrogen-related receptor gamma (Homo sapiens) (UniProt P62508); assay: ATG_ERRg_TRANS: Attagene TRANS-FACTORIAL HepG2 Assay for human Estrogen-Related Receptor gamma (ERRg) (AID 2282977); conditions: HepG2 Attagene TRANS reporter, ERRg transactivation;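 further: hits increase reporter signal over DMSO so potencies reflect activators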
In short: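 Induction of reporter transcripts through a chimeric NR-Gal4 protein is quantified in transfected human HepG2 liver cells after 24 h chemical exposure, using RT-PCR with capillary electrophoresis detection and DMSO as baseline.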

[7] = target: Bile acid receptor (Homo sapiens) (UniProt Q96RI1); assay: ATG_FXR_TRANS: Attagene TRANS-FACTORIAL HepG2 Assay for Farnesoid X Receptor (FXR) (AID 2282979); conditions: HepG2 Attagene TRANS FXR-GAL4 reporter transcription;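 further: hits raise reporter mRNA above DMSO so AC50 marks FXR activation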
In short: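 HepG2 cells transiently transfected with reporter constructs in which a chimeric FXR-GAL4 protein drives a GAL4-UAS reporter; 24 h compound exposure. Reporter mRNA measured by RT-PCR, FAM labelling, HpaI digestion and capillary electrophoresis; gain-of-signal versus DMSO.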

[8] = target: Hepatocyte nuclear factor 4-alpha (Homo sapiens) (UniProt P41235); assay: ATG_HNF4a_TRANS: Attagene TRANS-FACTORIAL HepG2 Assay for human Hepatocyte Nuclear Factor 4 alpha (HNF4a) (AID 2282982); conditions: HepG2 HNF4a transactivation reporter, mRNA readout
Sequence of Hepatocyte nuclear factor 4-alpha (Homo sapiens) (P41235 whole entry, looked up, the tested form may be a part): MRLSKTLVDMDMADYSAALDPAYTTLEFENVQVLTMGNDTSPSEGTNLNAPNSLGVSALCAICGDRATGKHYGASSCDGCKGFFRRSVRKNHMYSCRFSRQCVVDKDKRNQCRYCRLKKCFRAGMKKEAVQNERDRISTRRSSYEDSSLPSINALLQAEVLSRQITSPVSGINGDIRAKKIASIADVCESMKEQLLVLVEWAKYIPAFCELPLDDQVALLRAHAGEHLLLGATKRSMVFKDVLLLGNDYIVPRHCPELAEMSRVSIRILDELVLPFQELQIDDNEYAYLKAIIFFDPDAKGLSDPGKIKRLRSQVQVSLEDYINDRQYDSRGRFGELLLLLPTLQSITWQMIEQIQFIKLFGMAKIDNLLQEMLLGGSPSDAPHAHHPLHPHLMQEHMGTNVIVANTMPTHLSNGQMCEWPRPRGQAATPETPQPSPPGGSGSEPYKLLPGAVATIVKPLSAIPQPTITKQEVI
In short: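 Activity of an exogenous HNF4a–Gal4 fusion scored as induced GAL4-UAS reporter transcripts after 24 h chemical exposure of transfected human HepG2 cells. Read-out via RT-PCR with 6-FAM labelling and capillary electrophoresis; rise over DMSO baseline.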

[9] = ATG_M_06_TRANS: Attagene TRANS-FACTORIAL HepG2 Assay for M06 Transcription Factor (Internal Marker) (AID 2282983); conditions: HepG2 Attagene TRANS M06 internal marker reporter;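 on AC50: potency for rise in reporter mRNA above DMSO baseline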
In short: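 In this multiplexed HepG2 system, compounds are incubated 24 h with cells carrying GAL4-UAS reporter units. Reporter RNA is amplified and resolved by capillary electrophoresis, and induction is scored against DMSO.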

[10] = ATG_M_32_TRANS: Attagene TRANS-FACTORIAL HepG2 Assay for M32 Transcription Factor (Internal Marker) (AID 2282984); conditions: HepG2 Attagene TRANS M32 internal marker reporter
In short: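 Internal background reporter in transfected HepG2: after 24 h chemical exposure, RNA reverse-transcribed, reporter cDNA amplified, fluorescently labelled and HpaI-cut, then sized by capillary electrophoresis. Gain of signal fitted against DMSO control.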

[11] = target: Nuclear receptor subfamily 4 group A member 2 (Homo sapiens) (UniProt P43354); assay: ATG_NURR1_TRANS: Attagene TRANS-FACTORIAL HepG2 Assay for human Nuclear Receptor Related Protein 1 (NURR1) (AID 2282985); conditions: HepG2 Attagene TRANS reporter, mRNA readout
In short: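 Reporter transcript induction, measured by RT-PCR with fluorescent labelling, HpaI digestion and capillary electrophoresis, after 24 hr dosing of human HepG2 cells transiently expressing an exogenous NR-Gal4 fusion with GAL4-UAS-driven reporters; DMSO as baseline.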

[12] = target: Transcriptional activator Myb (Homo sapiens) (UniProt P10242); assay: ATG_Myb_CIS: Attagene CIS-FACTORIAL HepG2 Assay for human Myeloblastosis (Myb) Proto-Oncogene Transcription Factor (AID 2282986; active means hit-call score of the fitted dose curve at least 0.9, where 1 is the maximum; inactive means score below 0.9); conditions: HepG2 Attagene CIS-FACTORIAL Myb reporter transcription; actives raise or lower the signal
Sequence of Transcriptional activator Myb (Homo sapiens) (P10242 whole entry, looked up): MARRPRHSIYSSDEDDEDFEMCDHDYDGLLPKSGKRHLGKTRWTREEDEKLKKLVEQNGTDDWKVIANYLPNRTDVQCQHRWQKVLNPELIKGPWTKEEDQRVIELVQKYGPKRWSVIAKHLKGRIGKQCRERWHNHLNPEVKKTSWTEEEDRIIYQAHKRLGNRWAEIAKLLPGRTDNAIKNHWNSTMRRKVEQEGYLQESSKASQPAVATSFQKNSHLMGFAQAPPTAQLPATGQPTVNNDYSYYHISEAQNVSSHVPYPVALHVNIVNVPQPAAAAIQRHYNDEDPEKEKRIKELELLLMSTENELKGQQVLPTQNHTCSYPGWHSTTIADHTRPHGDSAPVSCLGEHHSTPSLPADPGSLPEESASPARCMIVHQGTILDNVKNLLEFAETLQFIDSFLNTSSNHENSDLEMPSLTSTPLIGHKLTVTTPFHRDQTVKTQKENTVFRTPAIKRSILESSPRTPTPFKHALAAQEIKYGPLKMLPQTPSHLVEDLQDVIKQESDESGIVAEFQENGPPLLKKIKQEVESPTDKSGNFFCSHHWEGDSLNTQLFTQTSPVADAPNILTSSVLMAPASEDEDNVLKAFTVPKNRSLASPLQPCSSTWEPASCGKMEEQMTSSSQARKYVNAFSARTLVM
In short: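 Endogenous transcription factor activity at a Myb-responsive cis element is reported in human liver HepG2 cells after 24 h chemical treatment. Reporter mRNA is detected by RT-PCR and capillary electrophoresis fluorescence, with DMSO as baseline.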

[13] = target: Nuclear respiratory factor 1 (Homo sapiens) (UniProt Q16656); assay: ATG_NRF1_CIS: Attagene CIS-FACTORIAL HepG2 Assay for human Nuclear Respiratory Factor 1 (NRF1) Orphan Gene (AID 2282987; active means hit-call score of the fitted dose curve at least 0.9, where 1 is the maximum; inactive means score below 0.9); conditions: HepG2 NRF1 cis-element reporter, Attagene multiplex; actives raise or lower the signal
Sequence of Nuclear respiratory factor 1 (Homo sapiens) (Q16656 whole entry, looked up): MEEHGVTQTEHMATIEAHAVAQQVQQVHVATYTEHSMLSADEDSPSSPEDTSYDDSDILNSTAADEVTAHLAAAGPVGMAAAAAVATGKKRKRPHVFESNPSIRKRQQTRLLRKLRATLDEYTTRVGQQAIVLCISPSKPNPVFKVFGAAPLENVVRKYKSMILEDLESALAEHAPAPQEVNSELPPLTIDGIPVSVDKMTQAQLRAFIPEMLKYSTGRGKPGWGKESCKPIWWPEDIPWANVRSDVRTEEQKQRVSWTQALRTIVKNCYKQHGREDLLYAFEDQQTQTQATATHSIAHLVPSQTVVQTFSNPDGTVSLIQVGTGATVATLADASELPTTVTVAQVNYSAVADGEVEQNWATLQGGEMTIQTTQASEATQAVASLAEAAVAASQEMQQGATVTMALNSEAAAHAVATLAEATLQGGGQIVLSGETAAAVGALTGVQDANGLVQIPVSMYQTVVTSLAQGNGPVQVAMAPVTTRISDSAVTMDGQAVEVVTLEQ
In short: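 Human hepatoma HepG2 cells carrying transfected promoter-regulated reporter units were incubated with test chemicals for 24 h. Reporter transcripts were measured by RT-PCR plus capillary electrophoresis, and endpoints derived by bidirectional fitting with DMSO as baseline.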

[14] = target: Estrogen receptor (Homo sapiens) (UniProt P03372); assay: ATG_ERa_TRANS: Attagene TRANS-FACTORIAL HepG2 Assay for human Estrogen Receptor alpha (ERa) (AID 2282970); conditions: HepG2 Attagene TRANS ERa GAL4 reporter, mRNA
Sequence of Estrogen receptor (Homo sapiens) (P03372 whole entry, looked up, the tested form may be a part): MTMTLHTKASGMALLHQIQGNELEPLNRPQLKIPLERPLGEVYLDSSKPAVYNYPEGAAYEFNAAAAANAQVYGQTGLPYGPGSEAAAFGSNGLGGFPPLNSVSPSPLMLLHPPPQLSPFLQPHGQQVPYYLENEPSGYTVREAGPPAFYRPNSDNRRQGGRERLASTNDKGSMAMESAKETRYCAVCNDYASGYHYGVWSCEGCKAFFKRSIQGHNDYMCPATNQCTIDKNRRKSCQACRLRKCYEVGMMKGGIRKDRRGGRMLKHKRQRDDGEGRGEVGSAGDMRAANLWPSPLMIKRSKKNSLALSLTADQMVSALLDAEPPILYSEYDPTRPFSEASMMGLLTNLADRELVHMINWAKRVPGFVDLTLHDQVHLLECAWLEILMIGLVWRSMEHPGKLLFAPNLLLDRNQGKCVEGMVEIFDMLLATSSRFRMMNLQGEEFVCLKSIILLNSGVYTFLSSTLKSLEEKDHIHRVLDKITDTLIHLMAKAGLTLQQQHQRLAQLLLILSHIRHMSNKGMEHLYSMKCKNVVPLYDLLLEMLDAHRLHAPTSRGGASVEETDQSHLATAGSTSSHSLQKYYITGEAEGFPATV
In short: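 One of 30 multiplexed endpoints from a HepG2 TRANS system, this one reports ERa-Gal4-driven reporter mRNA. Transcripts were quantified 24 hours post-dosing by fluorescent RT-PCR and capillary electrophoresis, with activity scored as induction over DMSO.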

[15] = target: Oxysterols receptor LXR-alpha (Homo sapiens) (UniProt Q13133); assay: ATG_LXRa_TRANS: Attagene TRANS-FACTORIAL HepG2 Assay for human Liver X Receptor alpha (LXRa) (AID 2282980); conditions: HepG2 Attagene TRANS reporter, LXRa transactivation
Sequence of Oxysterols receptor LXR-alpha (Homo sapiens) (Q13133 whole entry, looked up, the tested form may be a part): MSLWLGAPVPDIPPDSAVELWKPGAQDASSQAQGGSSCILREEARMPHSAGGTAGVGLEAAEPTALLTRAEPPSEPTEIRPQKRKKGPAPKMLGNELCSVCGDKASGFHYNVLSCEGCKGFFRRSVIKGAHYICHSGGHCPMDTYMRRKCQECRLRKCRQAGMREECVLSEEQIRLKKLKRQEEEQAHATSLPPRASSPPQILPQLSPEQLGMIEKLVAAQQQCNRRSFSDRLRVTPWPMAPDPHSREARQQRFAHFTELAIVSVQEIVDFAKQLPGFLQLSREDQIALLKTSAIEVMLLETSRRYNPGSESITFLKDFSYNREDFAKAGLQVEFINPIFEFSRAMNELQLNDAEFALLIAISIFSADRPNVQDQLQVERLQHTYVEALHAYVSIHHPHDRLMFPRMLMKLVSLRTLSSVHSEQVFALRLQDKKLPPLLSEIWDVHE
In short: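 HepG2 cells were transiently transfected with multiplexed reporter units driven by chimeric LXRa–GAL4 fusion proteins, then dosed for 24 h. Reporter mRNA was quantified by RT-PCR, fluorescent labelling and capillary electrophoresis; gain of signal fitted against DMSO baseline.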

[16] = target: Oxysterols receptor LXR-beta (Homo sapiens) (UniProt P55055); assay: ATG_LXRb_TRANS: Attagene TRANS-FACTORIAL HepG2 Assay for human Liver X Receptor beta (LXRb) (AID 2282981); conditions: HepG2 Attagene TRANS GAL4-LXRb reporter, mRNA
Sequence of Oxysterols receptor LXR-beta (Homo sapiens) (P55055 whole entry, looked up, the tested form may be a part): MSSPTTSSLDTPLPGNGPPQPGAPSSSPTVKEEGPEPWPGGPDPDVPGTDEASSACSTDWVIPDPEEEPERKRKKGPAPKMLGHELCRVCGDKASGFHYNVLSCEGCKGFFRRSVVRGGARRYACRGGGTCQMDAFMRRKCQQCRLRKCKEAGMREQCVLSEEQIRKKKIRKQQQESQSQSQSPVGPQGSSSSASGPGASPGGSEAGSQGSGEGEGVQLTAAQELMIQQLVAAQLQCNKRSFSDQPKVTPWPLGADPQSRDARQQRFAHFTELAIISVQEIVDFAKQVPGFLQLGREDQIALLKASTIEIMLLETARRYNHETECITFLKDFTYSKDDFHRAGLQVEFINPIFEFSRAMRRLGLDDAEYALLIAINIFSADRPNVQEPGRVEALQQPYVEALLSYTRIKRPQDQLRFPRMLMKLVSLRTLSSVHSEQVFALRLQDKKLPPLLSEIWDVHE
In short: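 After 24 h chemical treatment of transfected HepG2 cells carrying exogenous NR-Gal4 chimeras, reporter mRNA was quantified by fluorescent RT-PCR and capillary electrophoresis; activity taken as increase over DMSO controls.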

[17] = ATG_M_19_TRANS: Attagene TRANS-FACTORIAL HepG2 Assay for M19 Transcription Factor (Internal Marker) (AID 2282974); conditions: HepG2 Attagene TRANS-FACTORIAL M19 internal marker reporter
In short: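 After transfection of HepG2 with GAL4-UAS-driven reporter constructs, cells are dosed for 24 h. Total RNA is reverse-transcribed, reporter sequences PCR-amplified and labelled, then HpaI-digested and sized by capillary electrophoresis.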

[18] = target: Glucocorticoid receptor (Homo sapiens) (UniProt P04150); assay: ATG_GR_TRANS: Attagene TRANS-FACTORIAL HepG2 Assay for human Glucocorticoid Receptor (GR) (AID 2282978); conditions: HepG2 Attagene TRANS GR reporter, mRNA transcription;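 further: activators score as hits since higher reporter transcript over DMSO is fitted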
Sequence of Glucocorticoid receptor (Homo sapiens) (P04150 whole entry, looked up): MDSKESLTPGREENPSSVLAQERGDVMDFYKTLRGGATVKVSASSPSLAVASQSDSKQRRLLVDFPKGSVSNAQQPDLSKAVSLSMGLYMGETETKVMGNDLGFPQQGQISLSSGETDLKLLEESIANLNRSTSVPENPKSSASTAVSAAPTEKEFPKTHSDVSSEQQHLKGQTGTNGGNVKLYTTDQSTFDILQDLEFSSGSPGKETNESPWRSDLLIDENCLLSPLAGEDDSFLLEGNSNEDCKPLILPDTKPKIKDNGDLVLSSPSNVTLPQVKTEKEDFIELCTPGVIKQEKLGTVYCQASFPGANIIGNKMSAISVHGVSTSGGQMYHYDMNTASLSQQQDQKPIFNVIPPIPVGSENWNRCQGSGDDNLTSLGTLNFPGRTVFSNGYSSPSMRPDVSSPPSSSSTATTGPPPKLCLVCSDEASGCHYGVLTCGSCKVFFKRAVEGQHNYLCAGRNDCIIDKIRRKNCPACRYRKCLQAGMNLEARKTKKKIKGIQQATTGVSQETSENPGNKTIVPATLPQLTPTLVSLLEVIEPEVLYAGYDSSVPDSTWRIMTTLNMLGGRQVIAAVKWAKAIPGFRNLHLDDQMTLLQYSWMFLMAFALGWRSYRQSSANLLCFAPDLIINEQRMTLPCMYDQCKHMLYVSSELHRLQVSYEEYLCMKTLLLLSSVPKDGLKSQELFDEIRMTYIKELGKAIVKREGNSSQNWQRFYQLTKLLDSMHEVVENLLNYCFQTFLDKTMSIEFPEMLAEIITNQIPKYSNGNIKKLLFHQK
In short: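 Multiplexed TRANS reporter system, HepG2; 24 h exposure; RNA → oligo(dT) RT → reporter-specific PCR → 6-FAM primer extension → HpaI cut → CE fluorescence. Gain-of-signal vs DMSO.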

[19] = ATG_GAL4_TRANS: Attagene TRANS-FACTORIAL HepG2 Assay for GAL4 (Internal Marker) (AID 2282976); conditions: HepG2 Attagene TRANS GAL4 internal marker reporter
In short: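 HepG2 cells transiently transfected with multiplexed GAL4-UAS reporter constructs were dosed for 24 h. Reporter mRNA was measured by RT-PCR, 6-FAM primer extension, HpaI digestion and capillary electrophoresis, and gain of signal was fitted relative to DMSO.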

Measured: AC50

C/C=C\C/C=C/CCCCCCCCOC(C)=O
active: [3] 30.1 µM | [5] 100 µM
not listed: [14] | [15] | [16] | [17] | [18] | [19]
inactive: all other assays above

CN(C)c1ccc(C(=N)c2ccc(N(C)C)cc2)cc1
active: [3] 1.29 µM | [5] 1.21 µM | [10] 106 µM
not listed: [4] | [6] | [7] | [17] | [18] | [19]
inactive: all other assays above

CCCCC(CC)CCC(CC(C)C)OS(=O)(=O)O (centres undefined)
not listed: [4] | [6] | [8] | [15] | [17] | [18] | [19]
inactive: all other assays above

CC(C)C(=O)C(C)C
active: [3] 55.2 µM | [5] 34.7 µM
not listed: [6] | [7] | [8] | [14] | [15] | [16] | [19]
inactive: all other assays above

O=C(O)c1ccccc1Nc1cccc(C(F)(F)F)c1
inactive: [1] | [2] | [14] | [16] | [9] | [10] | [12] | [13]
active: [3] 44.5 µM | [5] 76.5 µM

COc1ccc(-c2coc3cc(O)ccc3c2=O)cc1
active: [14] 1.21 µM
not listed: [4] | [6] | [7] | [15] | [17] | [19]
inactive: all other assays above

CC(C)c1ccc2c(c1)CC[C@H]1[C@](C)(CN)CCC[C@]21C
active: [3] 5.66 µM | [5] 5.24 µM | [9] 5.45 µM
not listed: [4] | [6] | [10] | [17] | [19]
inactive: all other assays above

CCCC(=O)OCc1ccccc1
not listed: [6] | [7] | [9] | [11] | [14] | [15] | [16] | [18]
inactive: all other assays above

CCCOC(=O)CCCCC(=O)OCCC
not listed: [7] | [9] | [14]
inactive: all other assays above
